# Test results reported in PubChem BioAssay (EPA / NIEHS).
# Records with an inconclusive call do not appear. The source made the active and inactive calls. How the source made its calls, unless noted: active means hit-call score of the fitted dose curve at least 0.9, where 1 is the maximum; inactive means score below 0.9.
# Experiments:
# [1] = target: Paired box protein Pax-6 (Homo sapiens) (UniProt P26367); assay: ATG_Pax6_CIS: Attagene CIS-FACTORIAL HepG2 Assay for human Paired Box 6 (PAX6) (AID 2282956); details: HepG2 CIS-FACTORIAL PAX6 reporter transcription, RNA readout; actives raise or lower the signal
# In short: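 Multiplexed cis-reporter HepG2 system; 24 h treatment; reporter mRNA read by RT-PCR/CE fluorescence; bidirectional fit vs DMSO.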
# [2] = ATG_PXRE_CIS: Attagene CIS-FACTORIAL HepG2 Assay for human Pregnane X Receptor Element (PXRE) (AID 2282957); details: HepG2 Attagene CIS-FACTORIAL PXRE reporter, mRNA; actives raise or lower the signal
# In short: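 HepG2 cells transiently transfected with cis-element-driven multiplexed reporter units; after 24 h chemical exposure, reporter mRNA measured by RT-PCR, 6-FAM labelling, HpaI digestion and capillary electrophoresis. Bidirectional fitting relative to DMSO.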
# [3] = ATG_RORE_CIS: Attagene CIS-FACTORIAL HepG2 Assay for human RAR-related Orphan Receptor Element (RORE) (AID 2282959); details: HepG2 Attagene cis-factorial RORE reporter, mRNA; actives raise or lower the signal
# In short: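 Measured here: transcript induction of a cis-regulated reporter in HepG2 cells transiently transfected via FuGene 6. After 24 h, RNA was processed by RT-PCR and fluorescent capillary electrophoresis; DMSO defined baseline activity.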
# [4] = ATG_Sox_CIS: Attagene CIS-FACTORIAL HepG2 Assay for human SRY-box transcription factor (SOX) (AID 2282960); details: HepG2 Attagene cis-factorial SOX reporter, mRNA; actives raise or lower the signal
# In short: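 Using transiently transfected HepG2 cells, reporter transcription driven by cis elements was assessed 24 h after dosing. Signal was fluorescence of capillary-separated RT-PCR products, with DMSO defining baseline activity.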
# [5] = target: Transcription factor Sp1 (Homo sapiens) (UniProt P08047); assay: ATG_Sp1_CIS: Attagene CIS-FACTORIAL HepG2 Assay for human Specificity Protein 1 (Sp1) (AID 2282961); details: HepG2 Sp1 cis-reporter transcription, actives raise or lower the signal
# In short: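 After transient transfection of HepG2 cells with cis-promoter reporter units and 24 h chemical treatment, reporter transcripts were quantified by RT-PCR and capillary electrophoresis fluorescence. Gain- and loss-of-signal fitted against DMSO.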
# [6] = ATG_SREBP_CIS: Attagene CIS-FACTORIAL HepG2 Assay for human Sterol Regulatory Element Binding (SREBP) (AID 2282962); details: HepG2 Attagene cis-factorial SREBP reporter, mRNA; actives raise or lower the signal
# In short: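 mRNA induction of transfected cis-promoter reporters in HepG2 cells, 24 h post-dose. Detection: RT-PCR with 6-FAM-labelled products, HpaI digest, capillary electrophoresis. DMSO served as negative control and baseline.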
# [7] = target: Signal transducer and activator of transcription 3 (Homo sapiens) (UniProt P40763); assay: ATG_STAT3_CIS: Attagene CIS-FACTORIAL HepG2 Assay for human Signal Transducer and Activator of Transcription 3 (STAT3) (AID 2282963); details: HepG2, Attagene cis-factorial STAT3 reporter transcription; actives raise or lower the signal
# In short: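 After a 24 h compound incubation, total RNA from MRTU-transfected HepG2 cells was converted to cDNA and reporter sequences PCR-amplified, labelled and profiled by capillary electrophoresis. Gain and loss of signal were referenced to DMSO.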
# [8] = ATG_TCF_b_cat_CIS: Attagene CIS-FACTORIAL HepG2 Assay for human T-Cell-Factor with beta-catenin (TCF/b-cat) (AID 2282965); details: HepG2 TCF/beta-catenin cis-reporter transcription, actives raise or lower the signal
# In short: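 Endogenous transcription factor activity is captured through cis-promoter reporter constructs transiently introduced into human HepG2 liver cells. Induced reporter mRNA is measured after 24 h and fitted bidirectionally relative to DMSO.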
# [9] = ATG_TAL_CIS: Attagene CIS-FACTORIAL HepG2 Assay for human TAL Basal Promoter (AID 2282966); details: HepG2 Attagene cis-factorial TAL promoter reporter; actives raise or lower the signal;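 further: background control endpoint measuring basal TAL promoter reporter mRNA not a specific factor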
# In short: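 HepG2 cells transiently transfected with multiplexed cis-promoter reporter units, dosed 24 h. Reporter mRNA quantified by RT-PCR, 6-FAM labelling, HpaI digestion and capillary electrophoresis; TAL basal promoter serves as background control, fitted bidirectionally versus DMSO.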
# [10] = ATG_TGFb_CIS: Attagene CIS-FACTORIAL HepG2 Assay for human Transforming Growth Factor (TGF) (AID 2282967); details: HepG2 Attagene CIS TGFb reporter, mRNA transcription; actives raise or lower the signal
# In short: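 Endogenous TGFB1-linked transcription factor activity read as reporter mRNA via RT-PCR and capillary electrophoresis, 24 h after dosing transiently transfected HepG2 cells. Gain or loss of signal fitted relative to DMSO.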
# [11] = target: X-box-binding protein 1 (Homo sapiens) (UniProt P17861); assay: ATG_Xbp1_CIS: Attagene CIS-FACTORIAL HepG2 Assay for human X-box Binding Protein 1 (XBP1) (AID 2282972); details: HepG2 XBP1 cis-element reporter, Attagene multiplex; actives raise or lower the signal
# In short: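 Fluorescence-labelled cDNA fragments from reporter transcripts, separated by capillary electrophoresis, give the signal. Source: HepG2 cells transfected with promoter-driven reporter units, harvested 24 h post-dose. DMSO served as reference for bidirectional curve fitting.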
# [12] = ATG_M_19_TRANS: Attagene TRANS-FACTORIAL HepG2 Assay for M19 Transcription Factor (Internal Marker) (AID 2282974; active means hit-call score of the fitted dose curve at least 0.9, where 1 is the maximum); details: HepG2 Attagene TRANS-FACTORIAL M19 internal marker reporter
# In short: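 Gain-of-signal in reporter mRNA, relative to DMSO, was scored from capillary electrophoresis fluorescence. HepG2 cells carried transiently transfected multiple reporter transcription units and were incubated with test chemicals for 24 h.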
# [13] = ATG_GAL4_TRANS: Attagene TRANS-FACTORIAL HepG2 Assay for GAL4 (Internal Marker) (AID 2282976; active means hit-call score of the fitted dose curve at least 0.9, where 1 is the maximum); details: HepG2 Attagene TRANS GAL4 internal marker reporter
# In short: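 Background-control readout: GAL4-UAS reporter transcript in transiently transfected HepG2 cells after 24 h compound exposure. Measured by RT-PCR, 6-FAM primer extension, HpaI digest and capillary electrophoresis; gain-of-signal fit versus DMSO.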
# [14] = ATG_TA_CIS: Attagene CIS-FACTORIAL HepG2 Assay for human TA Basal Promoter (AID 2282964); details: HepG2 Attagene CIS-factorial TA basal promoter reporter; actives raise or lower the signal
# In short: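 Background-control readout: TA basal promoter reporter mRNA, fitted in both directions relative to DMSO. Measured by RT-PCR and capillary electrophoresis 24 hours after treating HepG2 human liver cells transiently carrying multiplexed cis-regulated reporter constructs.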
# [15] = ATG_VDRE_CIS: Attagene CIS-FACTORIAL HepG2 Assay for human Vitamin D Receptor Element (VDRE) (AID 2282968); details: HepG2 VDRE cis-reporter transcription, actives raise or lower the signal
# In short: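 In transiently transfected HepG2 liver cells, gain or loss of reporter mRNA after 24 h exposure is scored relative to DMSO, using fluorescence detection by capillary electrophoresis of RT-PCR products.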
# [16] = target: Nuclear receptor subfamily 1 group I member 3 (Homo sapiens) (UniProt Q14994); assay: ATG_CAR_TRANS: Attagene TRANS-FACTORIAL HepG2 Assay for human Constitutive Androstane Receptor (CAR) (AID 2282969; active means hit-call score of the fitted dose curve at least 0.9, where 1 is the maximum;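 further: activators raise reporter mRNA above DMSO so AC50 marks induction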); details: HepG2 Attagene TRANS-FACTORIAL CAR reporter
# In short: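 Readout is reporter mRNA induction, quantified by fluorescent primer extension and capillary electrophoresis after RT-PCR. Cells were HepG2 transiently carrying chimeric NR-Gal4 constructs with GAL4-UAS reporters, treated for 24 h; activity scored upward from DMSO.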
# [17] = target: Estrogen receptor (Homo sapiens) (UniProt P03372); assay: ATG_ERa_TRANS: Attagene TRANS-FACTORIAL HepG2 Assay for human Estrogen Receptor alpha (ERa) (AID 2282970; active means hit-call score of the fitted dose curve at least 0.9, where 1 is the maximum); details: HepG2 Attagene TRANS ERa GAL4 reporter, mRNA
# In short: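 HepG2 cells transiently transfected with multiplexed GAL4-UAS reporter units read out chimeric NR-Gal4 activity. After 24 h compound exposure, reporter mRNA was quantified by RT-PCR, 6-FAM labeling, HpaI digestion and capillary electrophoresis, relative to DMSO.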
# [18] = target: Steroid hormone receptor ERR1 (Homo sapiens) (UniProt P11474); assay: ATG_ERRa_TRANS: Attagene TRANS-FACTORIAL HepG2 Assay for human Estrogen-Related Receptor alpha (ERRa) (AID 2282971; active means hit-call score of the fitted dose curve at least 0.9, where 1 is the maximum); details: HepG2 Attagene TRANS reporter, ERRa transactivation
# In short: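 HepG2 cells transiently transfected with GAL4-UAS reporter units and chimeric NR-Gal4 constructs; after 24 hour compound incubation, reporter mRNA quantified by RT-PCR, fluorescent labelling and capillary electrophoresis, gain of signal versus DMSO.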
# [19] = target: Estrogen-related receptor gamma (Homo sapiens) (UniProt P62508); assay: ATG_ERRg_TRANS: Attagene TRANS-FACTORIAL HepG2 Assay for human Estrogen-Related Receptor gamma (ERRg) (AID 2282977; active means hit-call score of the fitted dose curve at least 0.9, where 1 is the maximum;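 further: hits increase reporter signal over DMSO so potencies reflect activators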); details: HepG2 Attagene TRANS reporter, ERRg transactivation
# In short: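 Transient HepG2 transfectants, 24 h compound exposure, GAL4-UAS reporter mRNA by RT-PCR/6-FAM labelling/capillary electrophoresis; positive direction vs DMSO.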
# Chain of X-box-binding protein 1 (Homo sapiens) (P17861 whole entry, looked up, the tested form may be a part): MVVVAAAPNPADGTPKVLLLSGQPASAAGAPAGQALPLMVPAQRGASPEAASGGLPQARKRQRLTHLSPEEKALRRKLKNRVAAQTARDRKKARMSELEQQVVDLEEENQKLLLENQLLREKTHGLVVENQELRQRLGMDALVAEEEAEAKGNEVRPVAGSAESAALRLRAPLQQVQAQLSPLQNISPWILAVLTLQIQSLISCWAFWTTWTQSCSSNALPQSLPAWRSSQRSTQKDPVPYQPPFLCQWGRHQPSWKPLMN
# Chain of Estrogen receptor (Homo sapiens) (P03372 whole entry, looked up, the tested form may be a part): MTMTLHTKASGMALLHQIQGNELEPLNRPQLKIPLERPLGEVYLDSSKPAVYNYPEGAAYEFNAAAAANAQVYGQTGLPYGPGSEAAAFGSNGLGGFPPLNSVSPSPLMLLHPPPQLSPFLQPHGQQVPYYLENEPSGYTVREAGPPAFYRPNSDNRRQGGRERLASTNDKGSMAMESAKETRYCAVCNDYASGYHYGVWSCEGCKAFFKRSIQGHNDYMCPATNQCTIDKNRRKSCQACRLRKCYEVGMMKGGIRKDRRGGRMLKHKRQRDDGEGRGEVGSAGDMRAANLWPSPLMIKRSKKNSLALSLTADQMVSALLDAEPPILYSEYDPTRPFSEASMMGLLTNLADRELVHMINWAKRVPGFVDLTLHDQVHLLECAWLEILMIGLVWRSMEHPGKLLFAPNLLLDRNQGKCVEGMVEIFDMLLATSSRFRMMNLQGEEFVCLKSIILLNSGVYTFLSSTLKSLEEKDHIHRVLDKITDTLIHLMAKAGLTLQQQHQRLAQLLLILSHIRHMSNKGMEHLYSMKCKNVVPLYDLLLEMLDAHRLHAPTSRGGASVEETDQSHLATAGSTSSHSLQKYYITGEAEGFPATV
# Chain of Transcription factor Sp1 (Homo sapiens) (P08047 whole entry, looked up): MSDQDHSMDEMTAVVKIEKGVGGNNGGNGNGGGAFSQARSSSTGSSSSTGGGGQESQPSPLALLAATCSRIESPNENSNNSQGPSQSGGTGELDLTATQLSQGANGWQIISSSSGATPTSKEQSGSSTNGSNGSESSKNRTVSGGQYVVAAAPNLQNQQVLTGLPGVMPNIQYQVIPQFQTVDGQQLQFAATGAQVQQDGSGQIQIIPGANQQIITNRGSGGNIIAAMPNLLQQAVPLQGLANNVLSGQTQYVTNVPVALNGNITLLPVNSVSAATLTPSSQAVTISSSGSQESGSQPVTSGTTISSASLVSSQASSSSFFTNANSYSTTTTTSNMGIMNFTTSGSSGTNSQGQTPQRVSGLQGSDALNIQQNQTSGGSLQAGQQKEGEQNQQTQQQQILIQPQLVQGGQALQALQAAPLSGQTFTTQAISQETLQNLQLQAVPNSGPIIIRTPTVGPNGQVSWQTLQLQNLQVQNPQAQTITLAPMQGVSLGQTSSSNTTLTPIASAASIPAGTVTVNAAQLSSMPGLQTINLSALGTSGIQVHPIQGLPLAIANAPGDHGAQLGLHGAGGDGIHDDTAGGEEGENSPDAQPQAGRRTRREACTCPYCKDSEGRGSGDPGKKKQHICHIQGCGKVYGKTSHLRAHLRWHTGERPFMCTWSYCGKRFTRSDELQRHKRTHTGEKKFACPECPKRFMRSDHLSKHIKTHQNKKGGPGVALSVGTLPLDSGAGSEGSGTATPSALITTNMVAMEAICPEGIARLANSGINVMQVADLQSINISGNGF
# Chain of Paired box protein Pax-6 (Homo sapiens) (P26367 whole entry, looked up): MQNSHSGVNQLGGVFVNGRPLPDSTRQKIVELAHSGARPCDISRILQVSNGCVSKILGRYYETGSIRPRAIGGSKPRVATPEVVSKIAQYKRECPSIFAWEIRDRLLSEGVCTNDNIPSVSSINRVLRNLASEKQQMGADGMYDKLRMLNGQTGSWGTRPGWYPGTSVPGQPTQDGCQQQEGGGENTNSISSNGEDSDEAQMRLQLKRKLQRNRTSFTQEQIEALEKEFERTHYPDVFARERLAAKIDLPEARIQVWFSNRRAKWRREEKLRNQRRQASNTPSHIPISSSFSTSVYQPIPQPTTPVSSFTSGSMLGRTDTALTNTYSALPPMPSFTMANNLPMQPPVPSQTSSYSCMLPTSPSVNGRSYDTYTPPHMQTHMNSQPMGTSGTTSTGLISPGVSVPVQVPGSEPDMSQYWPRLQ
# Chain of Nuclear receptor subfamily 1 group I member 3 (Homo sapiens) (Q14994 whole entry, looked up, the tested form may be a part): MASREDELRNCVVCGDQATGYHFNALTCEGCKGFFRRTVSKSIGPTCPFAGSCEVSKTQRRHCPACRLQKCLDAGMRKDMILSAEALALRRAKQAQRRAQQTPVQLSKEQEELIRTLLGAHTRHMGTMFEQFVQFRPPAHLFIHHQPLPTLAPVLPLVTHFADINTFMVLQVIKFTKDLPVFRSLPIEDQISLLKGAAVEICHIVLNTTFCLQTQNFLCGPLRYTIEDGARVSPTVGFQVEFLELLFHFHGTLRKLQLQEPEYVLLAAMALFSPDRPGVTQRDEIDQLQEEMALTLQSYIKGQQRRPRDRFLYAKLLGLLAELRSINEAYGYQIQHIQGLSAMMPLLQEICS
# Chain of Signal transducer and activator of transcription 3 (Homo sapiens) (P40763 whole entry, looked up): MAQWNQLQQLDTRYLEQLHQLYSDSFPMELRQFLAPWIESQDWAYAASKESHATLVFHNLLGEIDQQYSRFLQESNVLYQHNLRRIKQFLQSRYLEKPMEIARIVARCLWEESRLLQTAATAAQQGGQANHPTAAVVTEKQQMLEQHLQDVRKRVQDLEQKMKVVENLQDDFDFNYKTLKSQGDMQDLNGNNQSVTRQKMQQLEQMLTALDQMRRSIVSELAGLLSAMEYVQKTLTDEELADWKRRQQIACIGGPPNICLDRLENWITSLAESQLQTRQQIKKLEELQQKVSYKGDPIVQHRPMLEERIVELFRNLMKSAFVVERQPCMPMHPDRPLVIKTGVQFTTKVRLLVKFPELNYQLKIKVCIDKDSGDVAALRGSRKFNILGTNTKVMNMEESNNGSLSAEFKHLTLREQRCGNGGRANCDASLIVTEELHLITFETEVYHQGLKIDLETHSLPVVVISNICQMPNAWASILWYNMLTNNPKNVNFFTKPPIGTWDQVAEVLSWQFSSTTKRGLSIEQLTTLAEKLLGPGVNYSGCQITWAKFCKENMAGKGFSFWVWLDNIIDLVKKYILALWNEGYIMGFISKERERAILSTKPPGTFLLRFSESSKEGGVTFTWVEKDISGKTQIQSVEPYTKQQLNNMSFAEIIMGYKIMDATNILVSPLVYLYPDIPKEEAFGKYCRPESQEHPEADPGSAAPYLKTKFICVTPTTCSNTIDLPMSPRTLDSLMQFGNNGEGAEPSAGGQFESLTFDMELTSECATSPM
# Chain of Steroid hormone receptor ERR1 (Homo sapiens) (P11474 whole entry, looked up, the tested form may be a part): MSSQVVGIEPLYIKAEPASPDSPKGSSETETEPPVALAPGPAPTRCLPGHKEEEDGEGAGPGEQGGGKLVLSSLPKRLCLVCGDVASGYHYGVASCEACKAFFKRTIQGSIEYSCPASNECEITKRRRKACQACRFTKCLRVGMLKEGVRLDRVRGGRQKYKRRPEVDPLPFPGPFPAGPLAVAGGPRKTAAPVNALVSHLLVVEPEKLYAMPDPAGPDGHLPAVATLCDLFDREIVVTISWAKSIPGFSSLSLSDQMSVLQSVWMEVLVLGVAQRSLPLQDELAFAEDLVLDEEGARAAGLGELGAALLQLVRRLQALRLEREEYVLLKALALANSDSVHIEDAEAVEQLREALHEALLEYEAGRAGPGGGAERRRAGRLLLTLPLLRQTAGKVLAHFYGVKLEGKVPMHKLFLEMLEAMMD
# Chain of Estrogen-related receptor gamma (Homo sapiens) (P62508 whole entry, looked up, the tested form may be a part): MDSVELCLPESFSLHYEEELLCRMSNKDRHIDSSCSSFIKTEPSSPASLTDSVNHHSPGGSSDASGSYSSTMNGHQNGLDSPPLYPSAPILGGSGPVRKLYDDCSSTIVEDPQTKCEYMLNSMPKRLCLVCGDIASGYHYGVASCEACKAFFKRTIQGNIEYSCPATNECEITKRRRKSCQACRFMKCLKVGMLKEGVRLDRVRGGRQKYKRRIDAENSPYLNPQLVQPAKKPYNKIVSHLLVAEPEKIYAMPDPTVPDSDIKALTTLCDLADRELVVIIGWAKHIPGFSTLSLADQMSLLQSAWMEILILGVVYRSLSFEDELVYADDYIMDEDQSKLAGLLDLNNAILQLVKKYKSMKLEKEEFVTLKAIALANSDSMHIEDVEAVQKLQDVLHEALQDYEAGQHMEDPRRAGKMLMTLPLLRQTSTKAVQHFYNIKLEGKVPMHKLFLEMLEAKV
smiles,measurement,setting,value
CC(C)[C@H]1CC[C@@H](C)CC1=O,outcome,[1],inactive
same,AC50,[2],61.9 µM (active)
same,outcome,[3],inactive
same,outcome,[4],inactive
same,outcome,[5],inactive
same,outcome,[6],inactive
same,outcome,[7],inactive
same,outcome,[8],inactive
same,outcome,[9],inactive
same,outcome,[10],inactive
same,outcome,[11],inactive
same,outcome,[12],inactive
same,outcome,[13],inactive
Cc1c(N(C)C)c(=O)n(-c2ccccc2)n1C,outcome,[1],inactive
same,AC50,[2],153 µM (active)
same,outcome,[3],inactive
same,outcome,[5],inactive
same,outcome,[6],inactive
same,outcome,[7],inactive
same,outcome,[14],inactive
same,outcome,[8],inactive
same,outcome,[9],inactive
same,outcome,[10],inactive
same,outcome,[15],inactive
same,outcome,[16],inactive
same,outcome,[11],inactive
same,outcome,[13],inactive
CCCCCCCCCCCCCCCC(=O)O,outcome,[1],inactive
same,AC50,[2],25.3 µM (active)
same,outcome,[4],inactive
same,outcome,[5],inactive
same,outcome,[6],inactive
same,outcome,[7],inactive
same,outcome,[14],inactive
same,outcome,[8],inactive
same,outcome,[9],inactive
same,outcome,[15],inactive
same,outcome,[16],inactive
same,outcome,[11],inactive
same,outcome,[13],inactive
O=C(O)CCCCCCCCCCC(=O)O,outcome,[1],inactive
same,outcome,[2],inactive
same,outcome,[3],inactive
same,outcome,[5],inactive
same,outcome,[6],inactive
same,outcome,[7],inactive
same,outcome,[14],inactive
same,outcome,[8],inactive
same,outcome,[9],inactive
same,outcome,[10],inactive
same,outcome,[15],inactive
same,outcome,[17],inactive
same,outcome,[11],inactive
same,outcome,[12],inactive
CC(=O)OCCOC(C)=O,outcome,[1],inactive
same,AC50,[2],82.2 µM (active)
same,outcome,[3],inactive
same,outcome,[4],inactive
same,outcome,[6],inactive
same,outcome,[7],inactive
same,outcome,[14],inactive
same,outcome,[8],inactive
same,outcome,[9],inactive
same,outcome,[10],inactive
same,outcome,[16],inactive
same,outcome,[11],inactive
same,outcome,[12],inactive
same,outcome,[13],inactive
Nc1ccc(S(N)(=O)=O)cc1,outcome,[1],inactive
same,outcome,[2],inactive
same,outcome,[4],inactive
same,outcome,[5],inactive
same,outcome,[6],inactive
same,outcome,[7],inactive
same,outcome,[14],inactive
same,outcome,[8],inactive
same,outcome,[9],inactive
same,outcome,[10],inactive
same,outcome,[16],inactive
same,outcome,[11],inactive
same,outcome,[13],inactive
CC(C#N)(CCC(=O)O)N=NC(C)(C#N)CCC(=O)O (centres undefined),outcome,[1],inactive
same,AC50,[2],26.2 µM (active)
same,outcome,[3],inactive
same,outcome,[4],inactive
same,outcome,[6],inactive
same,outcome,[7],inactive
same,outcome,[14],inactive
same,outcome,[8],inactive
same,outcome,[9],inactive
same,outcome,[15],inactive
same,outcome,[18],inactive
same,outcome,[11],inactive
same,outcome,[19],inactive
CCCC[n+]1ccccc1,outcome,[1],inactive
same,outcome,[2],inactive
same,outcome,[3],inactive
same,outcome,[4],inactive
same,outcome,[5],inactive
same,outcome,[6],inactive
same,outcome,[14],inactive
same,outcome,[8],inactive
same,outcome,[9],inactive
same,outcome,[12],inactive
CC(C)(C)c1n[nH]c(=S)n(N)c1=O,outcome,[1],inactive
same,AC50,[2],44.2 µM (active)
same,outcome,[3],inactive
same,outcome,[5],inactive
same,outcome,[7],inactive
same,outcome,[14],inactive
same,outcome,[8],inactive
same,outcome,[9],inactive
same,outcome,[15],inactive
same,outcome,[16],inactive
same,outcome,[17],inactive
same,outcome,[18],inactive
same,outcome,[11],inactive
same,outcome,[12],inactive
CC1(C)[C@@H]2CC[C@@]1(C)[C@H](O)C2,outcome,[1],inactive
same,outcome,[2],inactive
same,outcome,[3],inactive
same,outcome,[5],inactive
same,outcome,[6],inactive
same,outcome,[7],inactive
same,outcome,[14],inactive
same,outcome,[8],inactive
same,outcome,[9],inactive
same,outcome,[10],inactive
same,outcome,[11],inactive
same,outcome,[12],inactive
same,outcome,[13],inactive
Cc1cc(C2(c3cc(C)c(O)cc3C)OS(=O)(=O)c3ccccc32)c(C)cc1O,outcome,[1],inactive
same,AC50,[2],24.2 µM (active)
same,outcome,[3],inactive
same,outcome,[4],inactive
same,outcome,[5],inactive
same,outcome,[6],inactive
same,outcome,[14],inactive
same,outcome,[8],inactive
same,outcome,[9],inactive
same,outcome,[10],inactive
same,outcome,[16],inactive
same,AC50,[17],4.2 µM (active)
same,outcome,[11],inactive
same,outcome,[12],inactive
same,outcome,[13],inactive
O=C(O)CCCCCCCC(=O)O,outcome,[1],inactive
same,outcome,[2],inactive
same,outcome,[3],inactive
same,outcome,[4],inactive
same,outcome,[5],inactive
same,outcome,[7],inactive
same,outcome,[14],inactive
same,outcome,[8],inactive
same,outcome,[9],inactive
same,outcome,[10],inactive
same,outcome,[15],inactive
same,outcome,[16],inactive
same,outcome,[11],inactive
